Data reported in PubChem BioAssay (NCI).
The panel holds about 83,000 compounds, 20% with a hit somewhere; the sample as a whole holds those more often.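 Step 1: grow cells in 96-well plates. Step 2: add test compound at a single concentration. Step 3: incubate 48 h. Step 4: record percent growth.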 Unmarked numbers belong to inactive results. Calls of active or inactive are those of the source. How the source made its calls: active means growth percent below 10; inactive means the rest.

What was measured:
Experiment in all cases: NCI-60 one-dose screen, 48 h (100 = growth as untreated, 0 = no growth, -100 = all killed)
Details in all cases: 10 µM unless noted
SK-MEL-2 melanoma = system: SK-MEL-2 melanoma
EKVX NSCLC = system: EKVX NSCLC
SN12C renal = system: SN12C renal
UO-31 renal = system: UO-31 renal
TK-10 renal = system: TK-10 renal
ACHN renal = system: ACHN renal
CAKI-1 renal = system: CAKI-1 renal
A498 renal = system: A498 renal
CCRF-CEM leukemia = system: CCRF-CEM leukemia
MOLT-4 leukemia = system: MOLT-4 leukemia

Row | SMILES | growth (SK-MEL-2 melanoma) | growth (EKVX NSCLC) | growth (SN12C renal) | growth (UO-31 renal) | growth (TK-10 renal) | growth (ACHN renal) | growth (CAKI-1 renal) | growth (A498 renal) | growth (CCRF-CEM leukemia) | growth (MOLT-4 leukemia)
1 | C[C@]12CCc3nc(Nc4ccc(O)cc4)sc3C1=CC[C@@H]1[C@@H]2CC[C@]2(C)/C(=N/NC(N)=S)CC[C@@H]12 | -13.5% (active) | -19.1% (active) | -46.7% (active) | -42% (active) | -7.19% (active) | -72.4% (active) | -36.2% (active) | 93.1% | -7.49% (active) | -5.84% (active)
2 | CCc1ccc(Nc2ncnc3c2cnn3-c2cccc(Br)c2)cc1 | 108% | 102% | 101% | 85.6% | 107% | 108% | 89.3% | 70.7% | 131% | 101%
3 | CCCCCCCCCCCCCCCC1=NCC[N+]1(CCO)CCO | 85.2% | 72.3% | 67% | 42.1% | 66.6% | 67.1% | 79.5% | 86.8% | – | 43%
4 | COCCn1c(Nc2ccc(C(=O)NO)cc2)nc2ccccc21 | 39.6% | 56.5% | 66.3% | 50.3% | 26.7% | 57.1% | 47.3% | 84.2% | 48.5% | 33.4%
5 | CC(=O)N(C)c1ccc(Nc2cc(C)[nH]c3ccc4ncnc4c23)cc1 | 116% | 79.4% | 61.7% | 72.6% | 79.3% | 55.4% | 80.3% | 78.5% | 28.9% | 1.82% (active)
6 | Fc1ccc2nc(-c3ccc(-c4noc(-c5ccc(Cl)cc5)n4)cc3)[nH]c2c1 | 105% | 107% | 110% | 83.9% | 115% | 110% | 102% | 81% | – | 89.8%
7 | Oc1c(-c2cc(C(F)(F)F)[nH]n2)cc(Cl)c(OCc2ccc(Cl)cc2)c1-c1ccc(Cl)c(C(F)(F)F)c1 | -40.9% (active) | 4.67% (active) | 5.54% (active) | -27.6% (active) | 7.21% (active) | 0.909% (active) | -15.7% (active) | -51.1% (active) | 5.04% (active) | -14.8% (active)
8 | CCN(CC)CCNc1c(C)cc(CO)c(Cl)c1C | 112% | 110% | 97.7% | 111% | 106% | 106% | 104% | 89% | 101% | 93%
9 | CC1C2CCC(C2)C1COCCOCCO (configuration not stated) | 112% | 112% | 109% | 98.7% | 109% | 106% | 105% | 83.7% | 112% | 97.6%
10 | CC(C)c1[nH]ncc1-c1nc2ccc3[nH]ncc3c2c2c1CCCC2 | 68.6% | 13.5% | 35.2% | 12.3% | 22.7% | 16.8% | 17.6% | -12.7% (active) | 28.8% | 9.07% (active)
11 | c1ccc(C(Nc2ccccn2)(c2ccccc2)c2ccccc2)cc1 | 74.5% | 38.1% | 75.9% | 35.4% | 85.5% | 69.3% | 63.3% | 72% | 81.2% | 66.3%
12 | CNCc1ccccc1CN(CC(=O)Nc1ccc2c(c1)CC1(C2)C(=O)Nc2ncccc21)C(=O)C(C)(C)C (configuration not stated) | 104% | 100% | 103% | 88.1% | 103% | 107% | 91.6% | 122% | 116% | 103%
13 | CN1CCN(Cc2ccc(NC(=O)c3cncc(C#Cc4ncc5ccccn45)c3)cc2C(F)(F)F)CC1 | -8.17% (active) | 43.9% | 24% | 5.98% (active) | 53.4% | 13.1% | 1.78% (active) | 11.4% | 8.69% (active) | 17.8%
14 | CC(=O)O[C@H]1[C@H](CC#CC#CC[C@@H]2C[C@]3(C)[C@H]4CC=C5[C@H]6[C@@H](C)[C@H](C)CC[C@]6(C(=O)NCCN(CCN)CCN)CC[C@@]5(C)[C@]4(C)CC[C@H]3C(C)(C)[C@H]2OC(C)=O)C[C@]2(C)[C@H]3CC=C4[C@H]5[C@@H](C)[C@H](C)CC[C@]5(C(=O)NCCN(CCN)CCN)CC[C@@]4(C)[C@]3(C)CC[C@H]2C1(C)C | 67% | -6.42% (active) | 51.9% | 33.7% | 110% | 75.9% | 35% | 122% | 19.8% | 26.8%
15 | COc1ccc(/C(=C\c2cc(OC)c(OC)c(OC)c2)C(=O)Nc2nc3ccc(Cl)cc3s2)cc1 | 94.8% | 80.5% | 96.9% | 76.4% | 92.4% | 103% | 83.2% | 97.4% | 85% | 64.4%
16 | COc1c(-c2cc(-c3ccc(C)o3)[nH]c(=O)n2)c(O)cc2occc12 | 69.6% | 69.8% | 63.6% | 71.5% | 104% | 89.9% | 63.8% | 54.1% | 77.8% | 41.1%
17 | C#CC[C@@H]1C[C@]2(C)[C@H]3CC[C@@H]4[C@H]5C(C(=C)C)CC[C@]5(C(=O)NCCCN5CCN(CCCN)CC5)CC[C@@]4(C)[C@]3(C)CC[C@H]2C(C)(C)[C@H]1OC(C)=O (some centres not stated) | -18.1% (active) | 51.9% | -84.4% (active) | -95.3% (active) | -91.5% (active) | -97.8% (active) | -96.1% (active) | 98.6% | -29.6% (active) | -28.3% (active)
18 | Cn1c(=O)c2c3c(oc2c2ccccc21)C(=O)c1ccccc1C3=O | 92.6% | 70.7% | 81.8% | 54.8% | 94.5% | 75.5% | – | 93.3% | 19.1% | 2.39% (active)
19 | Oc1ccc(-c2cnc(-c3ccccc3)[nH]2)c(O)c1 | 137% | 107% | 91.6% | 88.7% | 112% | 109% | – | 110% | -41.7% (active) | 94%
20 | CN(CCO)c1ccc(N2Cc3ccccc3OC3=C2C(=O)c2c(O)ccc(O)c2C3=O)cn1 | -54.4% (active) | -38.5% (active) | -90.9% (active) | -100% (active) | -98.5% (active) | -100% (active) | – | -48.2% (active) | -12.2% (active) | -30.6% (active)
21 | COc1ccc(/C(=C\c2ccc3c(c2)OCO3)C(=O)Nc2nc3ccc(F)cc3s2)cc1OC | 95.7% | 103% | 115% | 68.5% | 119% | 97.5% | 86.5% | 98.3% | – | 94.4%
22 | COc1cc(-c2n/c(=C\c3c(O)[nH]c4cc(Cl)ccc34)cc3c2=Nc2ccccc2-3)cc(OC)c1OC | 72.9% | 64.1% | 78.4% | 74.9% | 63% | 59.6% | 69.1% | 94.5% | – | 70.6%
23 | C=CCn1c(SCC(=O)Nc2ccc(/C(C)=N\O)cc2)nnc1-c1cc(-c2ccccc2)nc2ccccc12 | 72.1% | 55% | 69.3% | 40.6% | 74.5% | 38.4% | – | 65.1% | 18.2% | 3.61% (active)
24 | O=C(NO)c1ccc(NCc2csc3ccccc23)cc1 | 84.1% | 69.7% | 59.4% | 39.5% | 59.1% | 69.6% | – | 57.1% | 44.7% | 43.1%
25 | O=C(Nc1ccc(Cl)c(C(F)(F)F)c1)c1ccc(Nc2ccc(Cl)nn2)cc1 | 83.3% | 55.7% | 78.9% | 0.31% (active) | 68.1% | 52.4% | – | 51.6% | 44.8% | –
26 | COc1ccc(Nc2ncccc2C(=O)NCc2cn(Cc3cc(OC)cc(OC)c3)nn2)cc1 | 89.5% | 92.5% | 109% | 65.7% | 108% | 93.8% | 101% | 95.8% | – | 82.7%
27 | O=C1OC(c2ccc(-c3ccccc3)cc2)=C/C1=C/c1c(Cl)cccc1Cl | 105% | 86% | 95.3% | 81.1% | 88% | 105% | – | 93.5% | -14% (active) | 97.8%
